Pf Dd2 growth – blocks in vitro growth of P. falciparum Dd2; AID 1347417; P. falciparum Dd2 growth, SYBR Green, 72 h; Potency, µM (titrated, usually from 28.9 µM), usual class: inhibitors; 120,000 compounds, 4.3% hits; active = well fitted inhibition curve with a large enough effect; note: nearly all actives have a fitted effect of over 65% in size
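Readout: SYBR Green fluorescence, 485 nm excitation, 535 nm emission, after ~16 h lysis at 37C. Before that, Dd2-infected red cells (2.5% hematocrit) grew 72 h with compound, 29 uM top final concentration.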
A number is an active result; – = inactive; [ ] = remark or other dose. The full list was thinned out, with hits kept by preference.

SMILES | Pf Dd2 growth
COc1ccc(C(=O)N2CCc3ccc(C(=O)NCc4cccs4)cc32)cc1 | –
Cc1ccc(C(=O)N2CCC(OC3CCN(C)CC3)CC2)cc1F | –
COc1ccc(OC)c(S(=O)(=O)N2CCCC(Cn3c(C)nc4cccnc43)C2)c1 (stereo unspecified) | –
O=c1n(CC2CC2)nc2n1CCN(Cc1ccc3cc[nH]c3c1)CC2 | –
COCCN1CCCCCC(O)c2cc(C(=O)NCCN3CCOCC3)ccc21 (stereo unspecified) | –
Cc1ccc(S(=O)(=O)NC[C@H]2COCc3nc4cccnc4n32)cc1 | –
CC(=O)Nc1ccc(Nc2ncnc3c2c(-c2ccccc2)cn3-c2ccccc2)cc1 | –
COc1ccc(CN[C@H]2[C@H](O)[C@H](O)C[C@@H]2c2ccc(C(F)(F)F)nc2)cc1 | –
CS(=O)(=O)c1oc(-c2ccc(F)cc2)nc1S(=O)(=O)c1ccc(Cl)cc1 | –
CCCNC(=O)[C@H]1CCC[C@H]1NC(=O)c1ccc(OC)cc1 | –
Cc1nc(N2CCC(NC(=O)c3ccccn3)CC2)cc(C(F)(F)F)n1 | –
O=C(Nc1ccccc1)Nc1cccc(-c2nnc3n2CCCC3)c1 | –
COc1cccc(CNC(=O)c2ccc3c(c2)c(C)c(C)n3Cc2ccccc2)c1 | –
COc1ccc(-c2nn(-c3cc(C)ccc3C)c(OC(C)=O)c2-c2ccc(NC(C)=O)cc2)c(OC)c1 | –
O=C(Nc1ccc(Cl)cc1Cl)c1cn2c(n1)CN(C(=O)c1ccccc1)CC2 | –
CCOc1ccccc1NC(=O)N1CCC(C(=O)N2CCCCCCNC(=O)CC2)CC1 | –
CCS(=O)(=O)N1C[C@@H](COC)[C@H](C(=O)NC)C1 | –
O=C(COc1ccc(F)cc1F)N1CCN(C(=O)C2CCCO2)CC1 (stereo unspecified) | –
Cc1ccc(CN2CCN(C(=O)C3Cn4cccc4C(=O)N3Cc3cccnc3)CC2)cc1 (stereo unspecified) | 12.6µM
Cc1ccc(CNC(=O)c2ccc3c(c2)N(Cc2ccccc2F)C(=O)c2ccccc2S3(=O)=O)cc1 | –
Cc1n[nH]c(C)c1C(N)C(=O)N1CCCN(CCCN2CCCC2)CC1 (stereo unspecified) | –
CC(=O)N1CCc2c(sc3c2c(=O)n(Cc2ccccc2)c(=O)n3Cc2cccc(Cl)c2)C1 | 10µM
Cc1ccc(NC(=O)c2ccc3c(c2)N(C)C2CCCCCN2C3=O)cc1F (stereo unspecified) | –
CCC1CCc2c(sc(NC(=O)C3c4ccccc4Oc4ccccc43)c2C(=O)OC)C1 (stereo unspecified) | 12.6µM
Cn1cc(CC(=O)N2CCCc3ncc(C(=O)N4CCN(CCO)CC4)cc32)c2ccccc21 | –
SMILES | Pf Dd2 growth
COc1ccc(-c2noc([C@@H]3C[C@H](NC(=O)c4ccc(C#N)cc4)CN3C)n2)cc1 | –
Cc1ccccc1Cn1c2ccccc2c2cnn(CC(=O)NCCc3ccc(Cl)cc3)c(=O)c21 | –
COc1ccc(C(=O)N[C@@H]2CCC[C@@H]2C(=O)N(C)CCc2ccccn2)cn1 | –
CC(C)c1noc(-c2ccn3c(CNC(=O)Cc4ccccc4Cl)nnc3c2)n1 | 5.01µM
CC(C)C(=O)N1CCCC2(Cc3ccccc3CN2[S+](=O)([O-])c2ccccc2)C1 (stereo unspecified) | –
CCc1ccc(CNC(=O)c2nn(-c3ccc(OC)c(Cl)c3)c(=O)c3c2c2ccccc2n3C)cc1 | –[5.79 µM]
O=C(c1ccc2cc[nH]c2c1)N1CCC(Cc2nncn2CC2CC2)C1 (stereo unspecified) | –
Cc1noc(-c2cccc(OC3CN(C(=O)Cc4ccccc4)C3)c2)n1 | –[5.79 µM]
Cc1ccc(CN2CC[C@@H]3[C@H]2C(=O)NC[C@H](CCC(=O)N2CC[C@@H](O)C2)N3C)cc1 | –
Cc1ccc(S(=O)(=O)N2CCC(Oc3ncccc3C(=O)N3CCOCC3)C2)cc1F (stereo unspecified) | –
CN(C)c1ccc(NC(=O)Cn2cc(S(=O)(=O)Cc3ccccc3Cl)c3ccccc32)cc1 | 7.94µM
CNC(=O)[C@@H]1CN(C(=O)CCn2cccn2)C[C@H]1COC | –
COC(=O)[C@@H]1Cc2c([nH]c3ccccc23)[C@H]2C[C@@H](NCCNC(C)=O)C[C@@H](c3ccccc3F)N21 | –
NC(=O)c1ccc(NC(=O)C2CC(=O)N(c3n[nH]c4cc(Br)ccc34)C2)cc1 (stereo unspecified) | –
CCNc1ncc(CN2CCCC(CCc3cccc(C(F)(F)F)c3)C2)cn1 (stereo unspecified) | 7.94µM
Cc1ccc(CNC(=O)C2CCCCC(=O)N2C)o1 (stereo unspecified) | –
Cc1noc(C)c1C(=O)N1CCC(N2C(=O)C3(CCCC3)C2c2ccccc2)CC1 (stereo unspecified) | –
CN(C)c1ccc(-c2nnc([C@H]3CCN(Cc4ccccc4F)C3)o2)cc1 | –
Cc1ccc(C2NC(=O)N(CC(=O)Nc3cccc(C#N)c3)C3=C2C(=O)OC3)cc1 (stereo unspecified) | –
CC(=O)Nc1ccccc1NC(=O)CN1CCN(Cc2ncccc2C)CC1 | –
OCCc1cc(CC2(NCc3ccc(CO)o3)COC2)no1 | –
O=C(C1CCCN(C2CCN(Cc3ccc4c(c3)OCO4)CC2)C1)N1CCOCC1 (stereo unspecified) | –
CCOC(=O)c1cccc(Nc2c3c(nc4ccccc24)CCC3)c1 | 10µM
COc1cc(C2CC(=O)Nc3cc4c(cc32)OCCO4)cc(Br)c1OC (stereo unspecified) | 1µM
CCOC(=O)c1ccc(N2C(=O)c3[nH]nc(-c4ccccc4)c3C2c2cccs2)cc1 (stereo unspecified) | 7.1µM
SMILES | Pf Dd2 growth
CCOCc1nc(C2CCCN(C(=O)Cc3cccc(F)c3)C2)no1 (stereo unspecified) | –
CCOC(=O)c1cc(-c2ccccc2)n(-c2cccc(C(=O)Nc3cccc(C)c3)c2)c1C | 11µM
CN1CC(=O)N(C2CCCCC2)Cc2c1ncnc2N1CCOCC1 | –
CCCCOc1ccc(C2=NC(c3cccs3)=Nc3ccc(OC)cc3N2)cc1 | –
CSCC(=O)N[C@H]1CCN2C(=O)c3cc(-c4ccccc4F)ccc3NC(=O)[C@H]12 | –
CN1CCN(C(CNC(=O)C(=O)Nc2ccc(F)cc2)c2cccnc2)CC1 (stereo unspecified) | –
O=C1[C@@H]2C[C@@H](CN2Cc2ccc3c(c2)OCO3)Oc2ccccc2N1CC1CC1 | 13µM
CNC(=O)N1C[C@@H](CN(C)C)[C@H](NC(=O)c2ccccc2OC(F)(F)F)C1 | –
CCc1nccn1CCC(=O)N[C@@H]1COCC[C@@H]1Oc1ccc(F)cc1 | –
O=C(NCCc1ccccc1)C1c2ccccc2C(=O)N(Cc2ccccc2)C12CCCC2 (stereo unspecified) | –
CC(C)CC(=O)NC1CCN(c2cnn(CC3CC3)c(=O)c2)CC1 | –
Cc1ccc(-c2noc([C@@H]3Cc4nc[nH]c4CN3Cc3ccccc3)n2)cc1 | 10µM
O=[N+]([O-])c1ccccc1-c1ncc[nH]1 | –
CCCS(=O)(=O)N[C@@H]1CN(Cc2ccncc2)C[C@H]1CN(C)C | –
NCC1CCCCC(=O)N1 (stereo unspecified) | –
CCOc1ccc(C(=O)N2CCN(c3cc(-c4ccc(F)cc4)[nH]n3)CC2)cc1OCC | –
CNC(=O)c1cc[nH]c1C1CCCN(C(=O)NC(C)(C)C)C1 (stereo unspecified) | –
O=S(=O)(c1ccc2nc(Nc3ccc(F)cc3)ccc2c1)N1CCCC1 | –
OC1(CN2CCN(c3cccc(C(F)(F)F)c3)CC2)CNCCOC1 (stereo unspecified) | –
COc1ccc(NC(=O)C(NC(=O)/C=C\c2ccc3c(c2)OCO3)c2ccccc2)cc1 (stereo unspecified) | 10µM
Cc1cc(C)c(S(=O)(=O)c2nnn3c2nc(NC2CCCC2)c2ccccc23)c(C)c1 | 11µM
CC(C)CC(=O)N1CCC(N2C[C@H](O)C[C@H]2C(=O)NCc2cccnc2)CC1 | –
Cc1nn2c(=O)cc(COC(=O)c3ccc(C(C)(C)C)cc3)nc2s1 | –
